Screening results deposited in PubChem by National Center for Advancing Translational Sciences (NCATS).
This is a sample that favours compounds with a hit; in the whole collection about 10% have one here.
FLuc inh: Photinus pyralis luciferase inhibition. P08659. AID 1347043. Potency, µM (titrated, usually from 115 µM), usual class: inhibitors. purified P. pyralis luciferase, luminescence, biochemical. 76,000 compounds, 2.5% hits; note: nearly all actives have a fitted effect of over 65% in size
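Luminescence read by CCD imaging after purified firefly luciferase (10nM final) was added to substrate buffer holding 10uM D-luciferin and 10uM ATP, pH 7.5, pre-dosed with compound.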
hNpr1 antagonist: human Npr1 receptor antagonism; 76,000 compounds, 1.6% hits; HEK293 hNpr1 GloSensor cGMP, ANP-stimulated luminescence; AID 1347048; Potency, µM (highest dose often 46.3 µM), without a hit: top-dose activity change, negative = inhibition, most hits filed as inhibitors; P16066; calls by dose curve; note: nearly all actives have a fitted effect of over 60% in size
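HEK293 cells stably expressing human Npr1 and cGMP GloSensor pGS-40F, loaded 2 h with 2% GloSensor reagent, given compound 30 min at room temperature. Luminescence read before and 20 min after 0.1 nM hNppA.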
HEK293 tox: kills HEK 293 cells | HEK 293 viability, ATP luminescence (CellTiter-Glo), 48-72 h | Potency, µM (titrated, usually from 115 µM), for inactives: at the top dose activity change, negative = cytotoxicity, usual class: inhibitors | 94,000 compounds, 6.6% hits | AID 1345083; note: nearly all actives have a fitted effect of over 60% in size
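HEK 293 seeded at 250 cells/well receive compound via pintool. After 48 or 72 hr at 37 degree Celsius, 5% CO2 and 95% humidity, CellTiter-Glo is dispensed and luminescence read following 10 min at room temperature.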
GPT2 inh: GPT2 alanine aminotransferase inhibition | Q8TD30 | Recombinant GPT2, coupled pyruvate oxidase/HRP Amplex Red fluorescence | Potency, µM (top dose mostly 57.7 µM), for the others: top-dose activity change, negative = inhibition, most hits filed as inhibitors | 100,000 compounds, 0.25% hits | AID 1671188; note: nearly all actives have a fitted effect of over 60% in size
Target sequence (Q8TD30 whole entry, looked up): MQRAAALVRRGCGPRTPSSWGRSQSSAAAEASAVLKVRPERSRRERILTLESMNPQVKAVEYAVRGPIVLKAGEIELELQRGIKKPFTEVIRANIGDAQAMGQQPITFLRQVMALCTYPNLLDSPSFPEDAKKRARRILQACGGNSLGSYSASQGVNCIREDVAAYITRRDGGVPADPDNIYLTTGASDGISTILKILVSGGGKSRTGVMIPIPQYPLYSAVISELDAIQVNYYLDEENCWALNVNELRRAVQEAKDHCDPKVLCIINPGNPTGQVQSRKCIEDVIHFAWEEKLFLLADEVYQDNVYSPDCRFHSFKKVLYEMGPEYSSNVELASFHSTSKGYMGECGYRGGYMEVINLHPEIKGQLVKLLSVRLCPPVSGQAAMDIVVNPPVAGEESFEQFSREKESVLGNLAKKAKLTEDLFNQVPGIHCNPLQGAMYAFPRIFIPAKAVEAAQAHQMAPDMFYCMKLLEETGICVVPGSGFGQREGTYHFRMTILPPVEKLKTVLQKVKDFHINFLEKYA
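Inhibition is scored from Amplex Red fluorescence generated when pyruvate oxidase and HRP act on pyruvate released by GPT2. Reactions contain 10ng/uL enzyme, 250uM a-KG and 2mM L-alanine and run 30 min at room temperature.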
NIH3T3 tox: NIH 3T3 cell cytotoxicity | NIH 3T3 viability, CellTiter-Glo ATP luminescence, 48-72 h | Potency, µM (top dose mostly 96.7 µM), inactives show top-dose activity change, negative = cytotoxicity, most hits filed as inhibitors | 94,000 compounds, 4.3% hits; note: nearly all actives have a fitted effect of over 55% in size
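ATP-dependent luminescence (CellTiter-Glo) served as the viability signal for NIH 3T3 cells treated with compound for 48 or 72 hr at 37 °C.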
Numbers without * were called inactive; i = inactive; ? = inconclusive; . = not tested or not shown; [ ] = another dose, or the depositor's remark. Unless noted, calls come from the whole dose curve; as a rule, active = well fitted curve in the direction sought with a large enough effect; inconclusive = small, poorly fitted or top-dose-only effect, or another doubt; inactive = no such curve, though single readings can be large; an effect the other way counts as inactive or inconclusive. % is set by controls: 0 for no effect and ±100 for the full control effect; potency is the fitted concentration of half-maximal effect.

SMILES	FLuc inh	hNpr1 antagonist	HEK293 tox	GPT2 inh	NIH3T3 tox
O=C1NCCCCCN(C(=O)CC2CCCC2)[C@@H]2C[C@@H](C(=O)N3CCc4ccccc4C3)C[C@H]12	i	-11%	32µM*	i	?
C=CCn1cc2c3c(cccc31)[C@H](CC(C)C)N[C@H](C(=O)N1CCOCC1)C2	?	-4%[70.6 µM]	100µM*	?	?
COc1cccc(-c2ccc(CN3CCCC(NC(=O)c4cccnc4)C3)cc2)c1 (configuration not stated)	.	.	28µM*	.	?
CCOc1ccc(NC(=O)N2CCc3nc(-c4ccccc4)[nH]c3C2)cc1	.	.	?	-8%	?
CC(=O)N1CC2(CCN(Cc3cc4ccccc4[nH]3)C2)Cc2ccccc21 (configuration not stated)	.	.	?	3%	?
